From the supplement of paper PMC10011410 come the findings set out here.

± gives the standard deviation of the averaged measurements.

This experiment has as its system AmpC beta-lactamase (E. coli). The experiment in a line: AmpC inhibition relative to DMSO; higher = more inhibition. Here is the method: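 Aggregation counter-screen: inhibition of E. coli AmpC beta-lactamase (5 nM, nitrocefin substrate, 50 mM sodium phosphate pH 7.0, RT, 5 min) by KAT inhibitors at 4, 11, 33 and 100 uM, with or without 0.01% Triton X-100. Percent inhibition is relative to DMSO controls. Four technical replicates.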

[1] abbreviates: 4 µM, detergent: 0.01% Triton X-100.
[2] abbreviates: 11 µM, detergent: 0.01% Triton X-100.
The mark [3] stands for this setting: 33 µM, detergent: 0.01% Triton X-100.
Where [4] appears, read: 100 µM, detergent: 0.01% Triton X-100.
Where [5] appears, read: 100 µM, detergent: no detergent.

`CNC(=O)Nc1ccc2c(c1)CC[C@@]21OC(=O)N(CC(=O)N(Cc2ccc(F)cc2)[C@@H](C)C(F)(F)F)C1=O`: the AmpC inhibition reads like this: under setting [1], 5.14 ± 2.9%; (4 µM, detergent: no detergent) -1.32 ± 9.8%; under setting [2], 5.67 ± 2.5%; (11 µM, detergent: no detergent) 5.86 ± 3.8%; under setting [3], -0.581 ± 4.1%; (33 µM, detergent: no detergent) -6.17 ± 3.8%. For the same compound, the AmpC inhibition was -3 ± 2.8% under setting [4] and -3.55 ± 4.8% under setting [5].

In the case of `CCCCCOc1ccc(/C=C\c2cccc(O)c2C(=O)O)cc1`, the AmpC inhibition runs as follows: under setting [1], -1.02 ± 4.7%; (4 µM, detergent: no detergent) -1.47 ± 3.3%; under setting [2], 7.71 ± 5.1%; (11 µM, detergent: no detergent) 27.2 ± 7.2%; under setting [3], 5.08 ± 5.7%; (33 µM, detergent: no detergent) 69 ± 16%. The AmpC inhibition was found to be 14 ± 3% under setting [4] and 99.2 ± 1.4% under setting [5].

Consider `CCCC1(c2ccccc2)NC(=O)N(CC(=O)N(C)Cc2c(F)cccc2Cl)C1=O` (stereo not given), for which the AmpC inhibition reads like this: under setting [1], 14.2 ± 2.9%; (4 µM, detergent: no detergent) -1.7 ± 2%; under setting [2], 7.15 ± 9.5%; (11 µM, detergent: no detergent) 11.6 ± 7.8%; under setting [3], 6.15 ± 7.3%; (33 µM, detergent: no detergent) 5.75 ± 6.8%. For the same compound, the AmpC inhibition under setting [4] stood at 6.78 ± 1.8% and the AmpC inhibition under setting [5] amounted to 3.79 ± 0.91%.

Consider `O=C1/C(=C/c2ccc(O)c(Br)c2)CCC/C1=C\c1ccc(O)c(Br)c1`, for which the AmpC inhibition amounted to 4.59 ± 5% under setting [1]; 7.44 ± 6.5% (4 µM, detergent: no detergent); 9.28 ± 8.5% under setting [2]; 55.4 ± 9.9% (11 µM, detergent: no detergent); 5.98 ± 3.4% under setting [3]; 78.6 ± 1.3% (33 µM, detergent: no detergent). For the same compound, the AmpC inhibition was -4.62 ± 5.8% under setting [4] and 81.8 ± 1.7% under setting [5].

Turning to `O=C(OCC)/C(C(OCC)=O)=C\CCCCCCCCCCCCCC`, the AmpC inhibition is 5.31 ± 3.4% under setting [1]; -0.349 ± 2.3% (4 µM, detergent: no detergent); 1.25 ± 19% under setting [2]; 41.5 ± 10% (11 µM, detergent: no detergent); 6.47 ± 3.7% under setting [3]; 50.3 ± 16% (33 µM, detergent: no detergent). Also, the AmpC inhibition was 1.39 ± 4.3% under setting [4] and 86.8 ± 6.6% under setting [5].
